High-throughput results from PubChem.
This is a sample that favours compounds with a hit; in the whole collection about 5.4% have one here.
AHR activator: AHR activators, primary screen, cell-based, luminescence, luciferase reporter, human; Aryl hydrocarbon receptor (Homo sapiens), P35869; AHR-responsive luciferase reporter cells; activation, % at 5 µM; actives 2.5% (n = 320,000); in the data active means activation above about 47%;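 further: 0% = vehicle wells and 100% = reference agonist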
HSF1 inh: HSF1 inhibitors in luciferase reporter cells, primary screen, cell-based, NIH3T3, luminescence | NIH3T3-HGL HSE-luciferase, MG132-induced, luminescence 8 h; active compounds read low | activity change, negative = inhibition, % at 7.5 µM (by protocol) | actives 0.77% (n = 300,000) | AID 2098, 2009;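 active means more than half of replicate wells show activity change below -50%, luminescence cut by over half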;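 further: luciferase reports HSF-1 transcriptional activity via heat shock element; 0% = median of DMSO wells and -100% = zero luminescence signal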
GAA850 FXN act: FXN promoter activators, primary screen, cell-based, luciferase luminescence, HEK293 lucGAA850; activation, % at 6 µM; AID 540364, 2011; HEK293 lucGAA850 FXN promoter luciferase reporter, 24 h; percent of 10 µM SAHA response; actives 0.56% (n = 360,000);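 active means activation above the average of all compounds screened plus 3 SD, cutoff fixed separately per campaign, cut at about 7.5% in these data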;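 further: 0% = DMSO wells and 100% = 10 µM SAHA wells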
NR0B1 inh: DAX1 (NR0B1) inhibitors, primary screen, cell-based, HEK293, Gal4-DAX1, luciferase luminescence; actives 0.99% (n = 340,000); inhibition, % at 6.75 µM; AID 504766, 2011; HEK293 Gal4-DAX1 luciferase reporter;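 active means inhibition above the mean over all tested compounds plus 3 SD, cut at about 4.2% in these data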;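 further: 0% = DAX1-transfected cells with DMSO and 100% = empty-vector control cells with DMSO; inhibition shows as a rise in luminescence from relieved DAX1 repression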
HSF1 activator: HSF-1 activators, primary screen, NIH3T3-HGL cells, MG132 stress, luminescence, single point | NIH3T3-HGL HSF-1 luciferase reporter, 8 h; 100% = twice DMSO control signal | activation, % at 9 µM | actives 1.7% (n = 300,000) | AID 504408, 2011;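 active means mean replicate activation of at least 50% with a set share of replicates each reaching 50%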;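 further: 0% = median of the neutral control wells and 100% = twice that signal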
* hit, by the source's call; nt = no result shown.

SMILES	AHR activator	HSF1 inh	GAA850 FXN act	NR0B1 inh	HSF1 activator
c1ccc(-c2cc(CSc3nc4ccccc4[nH]3)on2)cc1	-4.1	41.3	-2.0	-2.0	60.9*
Cc1ccccc1C(=O)Nc1nnc(CC(=O)N/N=C/c2ccco2)s1	13.0	-79.5*	-1.8	-0.6	-84.7
O=C(O)c1ccccc1Nc1ccccc1C(=O)O	0.8	-8.7	0.0	-0.5	-21.0
Cc1ccccc1-n1nnnc1Sc1nnnn1-c1ccccc1	-1.9	nt	-16.5	-3.1	nt
COc1ccc(NC(=O)COC(=O)c2ccc(Cl)c(S(N)(=O)=O)c2)c([N+](=O)[O-])c1	-0.1	0.4	-1.1	5.0*	-4.9
CN(C)c1ccc(C(=O)/C=C/c2ccccc2)cc1	5.6	47.6	6.3	1.5	73.6*
CCCc1ccc(S(=O)(=O)N/N=C\c2ccc3c(c2)OCO3)cc1	nt	-1.5	1.5	0.3	-17.6
CCc1cc(=O)oc2cc(C)cc(OCC(=O)NCc3cccnc3)c12	48.8*	4.0	-1.8	-0.5	12.8
CC(=O)N(c1cccc(C(F)(F)F)c1)c1nc(/C=C/C(=O)O)cs1	72.9*	10.3	1.1	-1.2	-16.6
Cc1cccc(Nc2nc(C)nc3c2oc2ccccc23)c1	47.9*	5.1	0.1	1.7	-11.8
O=C(OCn1nnc2ccccc2c1=O)c1ccc(F)c(S(=O)(=O)N2CCOCC2)c1	nt	nt	1.2	0.0	nt
O=C(NNc1nc2cc3c(cc2s1)OCCO3)c1ccccc1	73.9*	15.0	3.5	1.1	33.9
O=C(COC(=O)CNC(=O)c1sc2ccccc2c1Cl)Nc1c(Cl)cc(Cl)cc1Cl	0.5	-2.4	-0.9	-0.8	-9.3
Cc1cc(Nc2ccc3c(c2)OCCO3)c2cc(Cl)ccc2n1	40.5	-57.5*	-6.2	-1.5	-58.2
Cc1cc(NC(=O)NN2CCOCC2)nn1-c1c(Cl)cc(Cl)cc1Cl	1.1	1.2	0.4	3.9	7.9
CCOc1ccc(N(C)S(=O)(=O)c2ccc3[nH]cc(C(=O)NCCOC)c(=O)c3c2)cc1	30.3	-10.6	0.0	-0.3	-6.3
Cn1c(C(C#N)C(=O)Cc2cccc3ccccc23)nc2ccccc21 (centres undefined)	1.9	-15.5	-1.1	0.0	-0.9
Cc1cc2c(cc1S(=O)(=O)C(C)CC(=O)NCc1ccco1)OCC(=O)N2 (centres undefined)	2.6	1.9	-0.2	0.6	13.4
CN(C(=O)c1ccc(OC2CCN(CCc3ccccc3)CC2)cc1)C1CCCCC1	0.6	-30.2	2.5	0.6	-43.9
O=C(O)COc1ccccc1/C=N/NC(=O)c1ccc2c(c1)OCCO2	4.2	-59.8*	1.1	0.3	-66.9
C=CCOc1ccc(C(=O)Nc2ncn[nH]2)cc1	65.8*	-0.9	1.5	1.4	24.4
Cn1c(C(=O)O)c(CC(=O)Nc2ccc3c(c2)OCCO3)c2ccccc21	5.7	-65.6*	-9.7	-1.0	-68.5
Cc1cc(C(=O)Nc2cc(C(C)(C)C)on2)c(C)o1	1.3	18.6	4.8	6.3*	37.8
COc1ccc(C=O)cc1Cn1ccnc1C	0.3	-77.1*	1.2	-0.8	-77.4
O=C(Nc1ccc(F)cc1)Nc1csc2ccccc12	74.8*	41.0	-0.3	nt	61.1*
SMILES	AHR activator	HSF1 inh	GAA850 FXN act	NR0B1 inh	HSF1 activator
O=C(NC(=O)c1ccccc1O)c1ccc(C(F)(F)F)cc1	16.1	62.2	1.8	nt	90.9*
CSc1ccccc1NC(=S)NCc1ccc(Cl)cc1	4.5	38.7	2.8	3.2	63.8*
O=C(Nc1ccc(Br)cc1)c1cccc(S(=O)(=O)Nc2ccccn2)c1	60.9*	-6.6	-1.7	-0.9	3.4
Nc1ccc(Nc2nc(-c3ccncc3)cs2)cc1	90.6*	-0.3	-2.4	-0.5	18.3
COc1ccc(-c2[nH]nc3nc(N4CCN(C(=O)c5ccoc5)CC4)cc(C(F)(F)F)c23)cc1	nt	nt	-6.8	-0.2	nt
Cc1cc(N2C(=O)C3CCC(c4ccccc4)CC3C2=O)no1 (centres undefined)	2.9	-1.0	1.8	0.2	-8.9
NS(=O)(=O)c1ccc(-c2ccc(/C=C3\C(=O)Nc4cc(Cl)ccc43)o2)cc1	nt	0.8	0.9	-0.2	-7.9
CCOC(=O)Cc1csc(N/N=C\c2ccccc2OC)n1	51.1*	15.1	4.1	1.0	29.8
CSc1cccc(NC(=O)Nc2nc3c(C)cccc3s2)c1	119.0*	14.3	0.7	3.3	35.9
CNC(=O)COc1coc(CN2CCN(c3ccc(OC)cc3)CC2)cc1=O	-0.7	-3.6	0.2	2.0	0.5
Cc1ccccc1NC(=O)Cc1nc(COC(=O)c2ccc(Cl)nc2)cs1	-0.8	-1.8	1.6	2.5	1.6
COc1cc(OC)c2c(c1)C(=O)OC2	2.1	-2.4	0.2	-0.3	29.6
CCOC(=O)c1c(C)n(C)c2ccc(OCC(O)CNCCc3ccccc3)cc12 (centres undefined)	5.2	33.4	1.0	0.0	77.3*
O=C(CCNC(=O)c1ccc(Br)cc1)NCc1ccccn1	4.0	-3.5	0.4	1.5	0.3
CC(=O)Nc1cc2c(cc1Cl)-c1ccccc1C2O (centres undefined)	nt	nt	0.8	1.6	nt
O=C(/C=C/Nc1ccccc1Br)c1ccccn1	8.7	-60.6*	-14.9	-6.0	-66.2
COCC(=O)Nc1c(C(=O)Nc2ccc3c(c2)OCCO3)oc2ccccc12	55.3*	22.9	7.4	1.0	37.9
O=[N+]([O-])c1ccc(S(=O)(=O)NN=CCCc2ccccc2)cc1	nt	nt	1.2	-0.8	nt
Cc1ccc(N2C(=O)c3ccccc3C2C(=O)c2ccc(O)cc2O)cc1 (centres undefined)	59.1*	1.4	0.8	-0.6	8.2
Cc1cc(C)nc(-n2ncc3c2CCCC3=O)n1	3.1	-6.6	0.3	5.4*	-24.6
COc1ccc(C(=O)/C=C2/C(=O)Nc3ccccc32)cc1	nt	-1.8	2.3	-1.3	-14.0
Cc1ccc(C(=O)c2c3ccc([N+](=O)[O-])cc3[n+]([O-])n2CCC(N)=O)cc1	3.6	2.4	nt	-0.7	-2.7
O=C(N/N=C/c1ccc(Cl)cc1Cl)c1n[nH]c2c1CCCC2	32.9	9.7	-3.2	0.3	17.8
CCCSc1nnc(C(C)C)n1N	1.5	-7.6	-2.5	4.0	-2.9
c1ccc(-n2nnnc2Oc2ccc(-c3nnco3)cc2)cc1	-0.1	-69.9*	-0.6	-1.2	-75.3
O=C(Nc1ccc(-c2csc(Nc3cccc(C(F)(F)F)c3)n2)cc1)c1ccccc1	78.1*	4.4	-0.5	-1.7	26.6
Cc1ccc(OCC(=O)c2cc(C)n(-c3ccccc3)c2C)c([N+](=O)[O-])n1	-3.8	-61.8*	-12.8	-3.4	-65.2
